Source: PubChem BioAssay (National Center for Advancing Translational Sciences (NCATS))
An excerpt weighted towards active compounds, which were near 19% of everything screened.
IL-1B inflam inh = blocks inflammasome-driven IL-1 beta release; THP-1 LPS/ATP IL-1B secretion, AlphaLISA, 16 h; active compounds read low; activity change, % at 57.5 µM; 360,000 tested, 4.7% active; in the data active = activity change below about -50%; inconclusive = mostly about -30% to -49%
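Secreted IL-1B measured by AlphaLISA bead assay after 16 h compound exposure of THP-1 cells; compounds (final up to 57.5 uM) added 1 h before LPS (250 ng/mL) and ATP (1.25 mM) stimulation; lower signal means less secretion.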
HT1080NT lethal = kills 2HG-producing HT-1080-NT fibrosarcoma cells; HT-1080-NT fibrosarcoma viability, CellTiter-Glo ATP luminescence, 48 h; Potency, µM (highest dose often 46.1 µM), for the others: at the top dose activity, negative = less viability, actives largely listed as cytotoxic; 360,000 tested, 1.6% active; AID 686970;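 note: NT is the 2HG producing partner of a matched IDH1 knockdown line; potency is the fitted concentration of half-maximal effect; 0% = DMSO-treated cells and -100% = media-only wells without cells; nearly all actives have a fitted effect of over 55% in size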
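Luminescent CellTiter-Glo readout after 48 hours of compound exposure at 37 degrees C defined viability of HT-1080-NT cells. Activity was normalized to DMSO wells and cell-free media wells; concentration-response curves were fitted and assigned curve classes.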
TDP1 cell CPT = growth inhibition of DT40 Tdp1-/-;hTDP1 cells with camptothecin (screen for TDP1 inhibitors). AID 686979. Potency, µM (series often up to 46.2 µM), for the others: at the highest dose activity change, negative = growth inhibition, actives largely listed as inhibitors. chicken DT40 Tdp1-/-;hTDP1 cells + 20 nM CPT, ATP luminescence, 48 h. 420,000 tested, 12% active; note: potency is the fitted concentration of half-maximal effect; nearly all actives have a fitted effect of over 55% in size
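Chicken DT40 Tdp1-/- cells complemented with human TDP1, 400 cells/well, exposed to compounds plus 20 nM camptothecin for at least 48 h at 37 C; viability read as ATP content by CellTiter-Glo luminescence.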
DT40 TDP1 no CPT = qHTS for Inhibitors of human tyrosyl-DNA phosphodiesterase 1 (TDP1): qHTS in cells in absence of CPT; 420,000 tested, 15% active; Potency, µM (titrated, usually from 46.2 µM), inactives show at the highest dose activity change, negative = growth inhibition, usual class: inhibitors; AID 686978, 2013; DT40 Tdp1-/- hTDP1 cells, no CPT, ATP luminescence, 48 h; note: potency is the fitted concentration of half-maximal effect; nearly all actives have a fitted effect of over 55% in size
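A cellular qHTS used chicken DT40 cells lacking endogenous Tdp1 but carrying stably transfected human TDP1. Compounds were applied without camptothecin, and cell growth kinetics were judged by ATP-dependent luminescence after ≥48 hr.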
uPA surface inh = inhibitors of cell surface uPA generation; cell surface uPA generation assay, qHTS; Potency, µM (doses to about 38.3 µM), for inactives: at the highest dose activity change, negative = inhibition, usual class: inhibitors; 330,000 tested, 0.31% active; active = well fitted inhibition curve with a large enough effect; inconclusive = small, poorly fitted or top-dose-only effect; inactive = no such curve, though single readings can be large or run the other way; tested in mouse RAW 264.7 cells; note: potency is the fitted concentration of half-maximal effect; nearly all actives have a fitted effect of over 55% in size
HT1080 IDH1KD tx = HT-1080 IDH1 knockdown cell toxicity (counter line) | 360,000 tested, 2% active | AID 686971 | HT-1080 IDH1 knockdown viability, ATP luminescence, 48 h | Potency, µM (highest dose often 46.1 µM), without a hit: at the highest dose activity, negative = toxicity, most hits filed as cytotoxic;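 note: potency is the fitted concentration of half-maximal effect; 0% = DMSO wells and -100% = cell-free medium wells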
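After a 2 h attachment period, IDH1KD HT-1080 cells took pin-transferred compound for 48 h at 37 °C; ATP-based luminescence after 10 min room-temperature reagent incubation reported viability.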
* marks the source's active call; other numbers are inactive results; i = inactive; u = inconclusive; x = not tested or not shown. Unless noted, calls come from the whole dose curve; as a rule, active = well fitted curve in the direction sought with a large enough effect; inconclusive = small, poorly fitted or top-dose-only effect, or another doubt; inactive = no such curve, though single readings can be large; an effect the other way counts as inactive or inconclusive. Unless noted, % is set by controls: 0 for no effect and ±100 for the full control effect.

SMILES	IL-1B inflam inh	HT1080NT lethal	TDP1 cell CPT	DT40 TDP1 no CPT	uPA surface inh	HT1080 IDH1KD tx
O=C(Cc1cccc(C(F)(F)F)c1)OCN1C(=O)c2ccccc2C1=O	11	17%	-11%	-3%	1%	8%
Cc1sc2ncnc(N3CCN(S(=O)(=O)c4ccc(C(C)(C)C)cc4)CC3)c2c1C	-29	-22%	9.2µM*	3.3µM*	u	-19%
CC(=O)N1CCN=C1SCc1cccc(F)c1	-2	-3%	0%	-3%	-3%	-3%
Cc1ccc(/C=N/NC(=O)c2ccc(NC(=O)c3ccccc3Cl)cc2)o1	-71*	0%	7%	-15%	2%	-1%
COc1ccc(Oc2nc(-c3ccccn3)nc3ccccc23)cc1	-93*	u	3.3µM*	4.1µM*	-18%	u
CCOc1cccc(C(=O)c2ccc(O)c(O)c2O)c1	x	x	-105%	u	x	x
O=C(Cc1ccc([N+](=O)[O-])cc1)OCc1c(F)cccc1Cl	-4	3%	2%	0%	-2%	10%
CC(C)(C)OC(=O)C[C@H]1C/C=C\C[C@H](CC(=O)N(CCO)Cc2ccccc2)C(=O)N[C@H](C(C)(C)C)COC1=O	-3	22%	29µM*	21µM*	-4%	-3%
O=C(CSc1nc2cc3ccccc3cc2[nH]1)Nc1cccc(C(F)(F)F)c1	x	x	18µM*	21µM*	x	x
CCOC(=O)[C@]12CCC=C1N(CCC1=CCCCC1)C(=O)[C@H](CC(=O)NCc1cccs1)C2	-1	10%	u	u	x	3%
Cc1ccccc1CN(c1ccc(C(=O)N/N=C/c2ccc(OCC(N)=O)cc2)cc1)S(C)(=O)=O	16	-13%	-17%	8%	-3%	-8%
CCOc1ccc(CNS(=O)(=O)c2ccc3c(c2)CCCN3C(C)=O)cc1OC	x	x	u	18µM*	x	x
COc1ccc(C(=O)NC(=S)Nc2ccccc2N2CCOCC2)cc1[N+](=O)[O-]	22	-11%	16µM*	16µM*	-8%	-15%
O=C(Nc1ccc(OC(F)F)cc1)c1cc(S(=O)(=O)N2CCCCC2)ccc1N1CCOCC1	-24	-1%	-12%	5%	2%	5%
O=C(CN1C(=O)c2cccc3cccc1c23)Nc1cccc(F)c1	x	x	6%	-27%	x	x
CC(C)OCc1cc(CN2CCN(c3cccc(C(F)(F)F)c3)CC2)c(O)c2ncccc12	x	x	4.6µM*	4.6µM*	x	x
O=C1CC(=O)OC(c2ccc([N+](=O)[O-])cc2)O1	-55*	16µM*	3.3µM*	2.3µM*	x	4.6µM*
O=C(O)C1=C[C@@H](c2coc3ccccc3c2=O)C[C@@H](OCCCCO)O1	8	3%	12%	5%	7%	2%
Cc1cc(C)c2c(=O)cc(CSc3nnc(-c4ccccc4)n3C)[nH]c2c1	x	x	-21%	-27%	x	x
O=C(Nc1cccnc1Cl)c1cc2ccccc2o1	21	2%	-1%	22%	u	12%
O=C(/C=C/c1ccc(-c2ccc(F)cc2)o1)N1CCCC1	-75*	-14%	u	21µM*	-2%	-8%
